Consider 15 compounds from PubChem BioAssay (NCI).

Some test systems named below: SK-MEL-2 melanoma; EKVX NSCLC; SN12C renal; TK-10 renal; ACHN renal; CAKI-1 renal; A498 renal; CCRF-CEM leukemia; MOLT-4 leukemia.
Holding throughout (assay): NCI-60 one-dose screen, 48 h (100 = growth as untreated, 0 = no growth, -100 = all killed)
Common to all, as to settings: 10 µM unless noted

The structures appear in SMILES notation. Compounds without any hit were thinned out: in the full panel of roughly 83,000, 20% have a hit.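 The endpoint reported here, percent growth, reads 100 for growth as untreated, 0 for no net growth and -100 for all cells dead.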 Unmarked numbers belong to inactive results. Active and inactive are the calls of the source. The calls were made as follows: active = growth percent below 10; inactive = the rest.

Turning to `C=C(C)[C@@H]1CC[C@]2(C(=O)N3CCN(CC)CC3)CC[C@]3(C)[C@H](CC[C@@H]4[C@@](C)(CCC(=O)N5CCN(CC)CC5)[C@H](C(=C)C)CC[C@]43C)[C@@H]12`, the growth in the experiment on SK-MEL-2 melanoma is 90.2%; in the experiment with EKVX NSCLC, 52.5%; with SN12C renal, 66.9%; in the experiment on TK-10 renal it was 49.6%; with ACHN renal it was -49.8% (active); with CAKI-1 renal it was -15.3% (active). Moreover, the results for the growth in the experiment on A498 renal, in the experiment on CCRF-CEM leukemia and in the experiment with MOLT-4 leukemia were 92.6%, 49.4% and 34%, respectively.

As to `COc1cc(OC)c2c(c1)c1nc3cc(C)c(C)cc3nc1n2CCN(C)C`, the growth in the experiment on SK-MEL-2 melanoma was 103%; in the experiment with EKVX NSCLC, 89.2%; in the experiment on SN12C renal it was 82.1%; in the experiment with TK-10 renal, 182%; in the experiment on ACHN renal it was 84.3%; with CAKI-1 renal, 69.7%. Also, the growth in the experiment on A498 renal was 105%; in the experiment with CCRF-CEM leukemia it was 79.6%; in the experiment with MOLT-4 leukemia it was 73.2%.

For `Cn1cc(-c2nc(-c3c[nH]c4ncccc34)cs2)c2cc(Br)ccc21`, the growth in the experiment on SK-MEL-2 melanoma was 77.6%; in the experiment with EKVX NSCLC it was 75.2%; with SN12C renal it was 87.1%; with TK-10 renal, 63.5%; in the experiment on ACHN renal it was 58.7%; in the experiment with CAKI-1 renal, 78%. Further, the growth in the experiment on A498 renal is 68.4%; in the experiment on CCRF-CEM leukemia, 58.9%; with MOLT-4 leukemia, 69.1%.

Take `CC(=O)O[C@H]1CC[C@@]2(C)[C@@H](CC[C@@H]3[C@@H]2CC(=O)[C@@]2(C)[C@H]3C[C@@H](C3CCCC3=O)[C@@H]2C(C)=O)C1` (stereo not given in full): the growth with SK-MEL-2 melanoma is 111%; in the experiment with EKVX NSCLC, 116%; in the experiment with SN12C renal it was 84.4%; with TK-10 renal, 106%; in the experiment with ACHN renal, 107%; with CAKI-1 renal it was 114%. In addition, the growth in the experiment with A498 renal is 97.1%; with CCRF-CEM leukemia it was 92.9%.

Regarding `Clc1ccccc1-c1nc(Nc2nc3ccccc3s2)nc(C(Cl)(Cl)Cl)n1`, the growth in the experiment with SK-MEL-2 melanoma is 85.9%; with EKVX NSCLC, 54%; in the experiment on SN12C renal, 82.6%; in the experiment with TK-10 renal, 84.1%; with ACHN renal, 6.55% (active); with CAKI-1 renal it was 20.9%. For the same compound, the growth in the experiment on A498 renal was 58.3%; with CCRF-CEM leukemia it was 92.5%; in the experiment on MOLT-4 leukemia, 86.3%.

With `Cc1cccc(C)c1NCc1nc(-c2ccccc2)n[nH]1`, the growth in the experiment with SK-MEL-2 melanoma is 101%; in the experiment with EKVX NSCLC, 95%; in the experiment on SN12C renal, 105%; with TK-10 renal, 101%; with ACHN renal, 96.8%; in the experiment on A498 renal it was 100%. The growth in the experiment with CCRF-CEM leukemia was 110%; with MOLT-4 leukemia, 98%.

For the compound `COCCNC1=C(Cl)C(=O)c2ccccc2C1=O`, the growth was 103% with SK-MEL-2 melanoma; 108% with EKVX NSCLC; 95.2% with SN12C renal; 138% in the experiment with TK-10 renal; 104% with ACHN renal; 116% in the experiment on CAKI-1 renal. The growth in the experiment with A498 renal is 81.3%; in the experiment with CCRF-CEM leukemia, 99.7%; in the experiment with MOLT-4 leukemia, 108%.

On to `CCC(=O)c1c(C)[nH]c(C)c1C`, for which the growth was 16.6% with SK-MEL-2 melanoma; 103% with EKVX NSCLC; 95.5% with SN12C renal; 99.4% in the experiment on TK-10 renal; -33.4% (active) in the experiment on ACHN renal; 46.4% in the experiment on CAKI-1 renal. The values for the growth in the experiment on A498 renal, with CCRF-CEM leukemia and in the experiment on MOLT-4 leukemia were 103%, 98.5% and 84%, respectively.

On to `N#C/C(=C\c1ccc(-c2ccccc2)o1)c1nc(-c2ccco2)cs1`, for which the growth with SK-MEL-2 melanoma is 106%; with EKVX NSCLC, 37.3%; in the experiment with SN12C renal it was 92.3%; with TK-10 renal, 55.8%; in the experiment on ACHN renal, 93.4%; in the experiment with CAKI-1 renal, 85.2%. The growth is 125% with A498 renal, 95.9% with CCRF-CEM leukemia and 98.7% in the experiment with MOLT-4 leukemia.

Take `COc1cc2nc(Cl)nc(Nc3cccc(C(=O)/C=C/c4ccc(Cl)cc4)c3)c2cc1OC`: the growth with SK-MEL-2 melanoma is 96.4%; in the experiment with EKVX NSCLC, 71.7%; in the experiment with SN12C renal, 70.5%; with TK-10 renal it was 149%; in the experiment on ACHN renal it was 56%; in the experiment with CAKI-1 renal, 51.9%. The results for the growth in the experiment on A498 renal, in the experiment with CCRF-CEM leukemia and with MOLT-4 leukemia were 77.3%, 19.4% and 33.5%, respectively.

With `c1ccc2c(-c3nc(-c4c[nH]c5ncccc45)cs3)c[nH]c2c1`, the growth in the experiment on SK-MEL-2 melanoma was 102%; with EKVX NSCLC it was 80.5%; with SN12C renal, 76.7%; in the experiment with TK-10 renal it was 120%; in the experiment with ACHN renal it was 97.3%; in the experiment with CAKI-1 renal, 98.7%. Moreover, the growth is 91.8% in the experiment on A498 renal and 75.4% in the experiment on CCRF-CEM leukemia.

Take `CCOc1ccc(NC(=O)c2ccoc2COc2ccccc2)cc1`: the growth with SK-MEL-2 melanoma is 106%; in the experiment on EKVX NSCLC, 96.1%; with SN12C renal, 99.1%; with TK-10 renal it was 101%; in the experiment with ACHN renal it was 106%; in the experiment on CAKI-1 renal it was 95.7%. In addition, the growth was 108% in the experiment with A498 renal and 95% in the experiment with CCRF-CEM leukemia.

Turning to `C(=C\c1c[nH]c2ccccc12)/c1ccc2ccccc2n1`, the growth in the experiment on SK-MEL-2 melanoma is 86.5%; in the experiment with EKVX NSCLC, 70.8%; in the experiment with SN12C renal it was 51.4%; in the experiment on TK-10 renal, 114%; in the experiment with ACHN renal, 89.9%; in the experiment on CAKI-1 renal, 60.7%. The growth in the experiment on A498 renal is 120%; with MOLT-4 leukemia, 12.4%.

For `CCCC1CCCCN1C(=O)OCC(C)C` (stereo not given), the growth was 108% in the experiment on SK-MEL-2 melanoma; 104% in the experiment on EKVX NSCLC; 102% in the experiment on SN12C renal; 107% in the experiment on TK-10 renal; 100% in the experiment on ACHN renal; 90.2% in the experiment on CAKI-1 renal. In addition, the values for the growth in the experiment with A498 renal, with CCRF-CEM leukemia and in the experiment with MOLT-4 leukemia were 108%, 96.3% and 95.3%, respectively.

For the compound `COc1ccc2c(c1)c(-c1nc(-c3c[nH]c4ncccc34)cs1)cn2C`, the growth was 60.9% in the experiment with SK-MEL-2 melanoma; 29.3% in the experiment with EKVX NSCLC; 74.5% in the experiment with SN12C renal; 60.3% in the experiment with TK-10 renal; 53.2% with ACHN renal; 55.1% with CAKI-1 renal. For the same compound, the growth with A498 renal was 60.1%; in the experiment with CCRF-CEM leukemia, 51.7%; with MOLT-4 leukemia, 54.5%.
